Bioassay records from PubChem.
The list is not random: actives were taken first. Their share in the collection is about 19%.
IL1B secr inh: blocks inflammasome-driven IL-1 beta release; THP-1 LPS/ATP IL-1B secretion, AlphaLISA, 16 h; active compounds read low; activity change, % at 57.5 µM; 4.7% of 360,000 active; in the data active = activity change below about -50%; inconclusive = mostly about -30% to -49%
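Secreted IL-1B measured by AlphaLISA bead assay after 16 h compound exposure of THP-1 cells; compounds (final up to 57.5 uM) added 1 h before LPS (250 ng/mL) and ATP (1.25 mM) stimulation; lower signal means less secretion.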
TDP1 cell noCPT: qHTS for Inhibitors of human tyrosyl-DNA phosphodiesterase 1 (TDP1): qHTS in cells in absence of CPT; DT40 Tdp1-/- hTDP1 cells, no CPT, ATP luminescence, 48 h; Potency, µM (doses to about 46.2 µM), most hits filed as inhibitors; 15% of 420,000 active; also: nearly all actives have a fitted effect of over 55% in size
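Growth of hTDP1-complemented DT40 Tdp1-knockout cells is measured by ATP luminescence after at least 48 hr compound exposure at 37 °C, with DMSO substituting for the 20 nM CPT used in the parallel screen.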
DT40 TDP1 CPT: DT40-hTDP1 cell growth loss with CPT; chicken DT40 Tdp1-/-;hTDP1 cells + 20 nM CPT, ATP luminescence, 48 h; Potency, µM (series often up to 46.2 µM), hits mostly inhibitors; 12% of 420,000 active; also: nearly all actives have a fitted effect of over 55% in size
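Cell growth measured by CellTiter-Glo luminescence after a minimum 48 h, 37 C compound exposure with 20 nM CPT in Tdp1-knockout DT40 cells stably expressing hTDP1, seeded 400/well; qHTS titration format.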
HT1080 IDH1KD tx: kills HT-1080 cells with IDH1 knockdown. HT-1080 IDH1 knockdown viability, ATP luminescence, 48 h. Potency, µM (doses to about 46.1 µM), most hits filed as cytotoxic. 2% of 360,000 active
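Assay cells: HT-1080 with IDH1 knockdown, 750 per well, RPMI/5% FBS. Exposure: 48 h at 37 °C following 2 h pre-incubation. Read: CellTiter-Glo luminescence; fitted concentration-response, curve class assigned.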
HT1080NT lethal: kills 2HG-producing HT-1080-NT fibrosarcoma cells. HT-1080-NT fibrosarcoma viability, CellTiter-Glo ATP luminescence, 48 h. Potency, µM (top dose mostly 46.1 µM), actives largely listed as cytotoxic. 1.6% of 360,000 active;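 also: NT is the 2HG producing partner of a matched IDH1 knockdown line; nearly all actives have a fitted effect of over 55% in size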
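750 cells/well, RPMI + 5% FBS; 2 h settle, compound pin-transfer, 48 h at 37 degrees C. CellTiter-Glo 10 min RT, luminescence. Normalized to DMSO and media-only wells.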
Large screens that a line does not name were inactive. Unless noted, calls follow the shape of the dose curve; as a rule, active = well fitted curve in the direction sought with a large enough effect; inconclusive = small, poorly fitted or top-dose-only effect, or another doubt; inactive = no such curve, though single readings can be large; an effect the other way counts as inactive or inconclusive.

O=C(Nc1ccccc1C(F)(F)F)c1c(F)cccc1Cl	none
COc1ccccc1NC(=O)C1=C(C)Nc2nc(SCc3ccccc3)nn2C1c1cccnc1 (stereo not given)	TDP1 cell noCPT inconclusive, DT40 TDP1 CPT 21µM (no result: IL1B secr inh, HT1080 IDH1KD tx, HT1080NT lethal)
CC1CCCC(C)N1CCCNC(=O)c1ccc2nc(N3CCCCC3)sc2c1 (stereo not given)	none
O=C(CCCOC(=O)c1cccnc1Cl)c1ccc(Br)cc1	TDP1 cell noCPT inconclusive, DT40 TDP1 CPT inconclusive
COc1ccc(-c2ccc(SCC(=O)NC3CCCC3)nn2)cc1	none
COC(=O)c1ccccc1NC(=O)c1ccc2c(c1)OCCCO2	none
Cc1cc(OCC(=O)Nc2cc(S(=O)(=O)N3CCOCC3)ccc2N2CCCC2)ccc1C(C)C	IL1B secr inh inconclusive, TDP1 cell noCPT 8.2µM, DT40 TDP1 CPT 12µM
CN(C[C@H](Cc1ccccc1)N(CCN(CCc1ccccc1)N=O)N=O)N=O	TDP1 cell noCPT inconclusive, DT40 TDP1 CPT inconclusive
Cc1ccc(NC(=O)CSC2=NCCN2)cc1	IL1B secr inh -61, TDP1 cell noCPT 18µM, DT40 TDP1 CPT 23µM
CC1(C(=O)NCCOc2ccccc2Cl)CC1(Cl)Cl (stereo not given)	none
Cn1ncc2c(O/N=C(\N)c3ccc(C(C)(C)C)cc3)ncnc21	IL1B secr inh -101.3, TDP1 cell noCPT 2.91µM, DT40 TDP1 CPT 2.59µM, HT1080 IDH1KD tx 6.51µM, HT1080NT lethal 18.4µM
Cc1cc2c(cc1C)-c1nnnn1C(N1CCC(Cc3ccccc3)CC1)C(=O)N2 (stereo not given)	TDP1 cell noCPT 9.2µM, DT40 TDP1 CPT 15µM, HT1080 IDH1KD tx inconclusive, HT1080NT lethal inconclusive
O=C(NC(O)C(=O)c1ccccc1)c1cccs1 (stereo not given)	TDP1 cell noCPT inconclusive, DT40 TDP1 CPT inconclusive
Cc1nc2sc(C(c3ccco3)N3CCN(c4ccccc4)CC3)c(O)n2n1 (stereo not given)	DT40 TDP1 CPT inconclusive
CCOC(=O)N1CCN(c2nc3ccc(C)cc3n3cnnc23)CC1	none
COc1ccccc1CNC(=O)c1oc2ccc3c(c2c1C)C(=O)CC(C)(C)O3	TDP1 cell noCPT 16µM, DT40 TDP1 CPT inconclusive (no result: IL1B secr inh, HT1080 IDH1KD tx, HT1080NT lethal)
CCCCN(CC)CCCNC(=O)Cn1nc(CC)n2c(cc3sccc32)c1=O	TDP1 cell noCPT inconclusive (no result: IL1B secr inh, HT1080 IDH1KD tx, HT1080NT lethal)
CCCCN1CC(COCc2ccccc2)Oc2ccccc2S1(=O)=O (stereo not given)	TDP1 cell noCPT 23µM, DT40 TDP1 CPT inconclusive
COc1cc(NC(=O)c2c(OC)cccc2OC)ccc1NC(=O)c1cc2ccccc2o1	TDP1 cell noCPT inconclusive, DT40 TDP1 CPT 10µM
Cc1cc(C)c(NC(=O)CSc2nc3ccccc3nc2N2CCCCC2)c(C)c1	TDP1 cell noCPT 14.6µM, DT40 TDP1 CPT 7.31µM (no result: IL1B secr inh, HT1080 IDH1KD tx, HT1080NT lethal)
O=C1c2c(O)ccc(O)c2C(=O)c2c(NCCNCCO)ccc(NCCNCCO)c21	IL1B secr inh -102, TDP1 cell noCPT 0.033µM, DT40 TDP1 CPT 0.18µM, HT1080 IDH1KD tx 23µM, HT1080NT lethal 1.5µM
COc1ccccc1NC(=O)C1=C(C)Nc2nc(SCc3ccccc3F)nn2C1c1cccnc1 (stereo not given)	TDP1 cell noCPT 10µM, DT40 TDP1 CPT 15µM (no result: IL1B secr inh, HT1080 IDH1KD tx, HT1080NT lethal)
COC(=O)c1c(NC(=O)CSc2ccccc2N)sc(C)c1C	IL1B secr inh -62, TDP1 cell noCPT inconclusive, DT40 TDP1 CPT inconclusive
CSc1ccccc1C(=O)NCCOc1cccc(C)c1	IL1B secr inh -91
